# From PubChem BioAssay (NCATS)
# Results filed as inconclusive are left out. Where a call stands in place of a potency, no number is given. Unmarked numbers belong to inactive results. Active and inactive are the calls of the source. The call rests on the fitted dose curve; in most records, active means well fitted curve in the direction sought with a large enough effect; inconclusive means small, poorly fitted or top-dose-only effect, or another doubt; inactive means no such curve, though single readings can be large; an effect the other way counts as inactive or inconclusive.
# Assays:
# [1] = test system: MKL-2; assay: qHTS assay to identify novel small-molecules to repurpose for Merkel cell carcinoma treatment (AID 1296009); details: MCC and control cell lines, CellTiter-Glo viability, 72 h; series mostly up to 46 µM; further: nearly all actives have a fitted effect of over 60% in size
# How it was run: (§1)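 Cell viability, measured as CellTiter-Glo luminescence, was normalized between DMSO and no-cell wells. The cells had been exposed to 8- or 11-point compound dilutions for 72 hr at 37 degree celsius.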
# [2] = test system: UISO; assay: as above; details: MCC and control cell lines, CellTiter-Glo viability, 72 h; series mostly up to 46 µM
# How it was run: as §1
# [3] = test system: WaGa; assay: as above; details: MCC and control cell lines, CellTiter-Glo viability, 72 h; series mostly up to 46 µM
# How it was run: as §1
# [4] = test system: C33A; assay: Primary qHTS to identify gynecologic anti-cancer compounds using libraries of approved drugs and bioactive compounds (AID 1345084); details: Gynecologic cancer cell panel viability, ATPlite luminescence, 48 h; series mostly up to 57.5 µM; further: nearly all actives have a fitted effect of over 55% in size
# How it was run: (§2)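 Five-point cytotoxicity, 48 h drug exposure at 37 C, 5% CO2, on cells seeded 16 h beforehand. ATP content read by ATPlite luminescence.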
# [5] = test system: CASKI; assay: as above; details: Gynecologic cancer cell panel viability, ATPlite luminescence, 48 h; series mostly up to 57.5 µM
# How it was run: as §2
# [6] = test system: Es-2; assay: as above; details: Gynecologic cancer cell panel viability, ATPlite luminescence, 48 h; series mostly up to 57.5 µM
# How it was run: as §2
# [7] = test system: HeLa; assay: as above; details: Gynecologic cancer cell panel viability, ATPlite luminescence, 48 h; series mostly up to 57.5 µM
# How it was run: as §2
# [8] = test system: Hek293T; assay: as above; details: Gynecologic cancer cell panel viability, ATPlite luminescence, 48 h, control line for the selectivity index; series mostly up to 57.5 µM
# How it was run: as §2
# [9] = test system: CAOV3; assay: as above; details: Gynecologic cancer cell panel viability, ATPlite luminescence, 48 h; series mostly up to 57.5 µM
# How it was run: as §2
# Potency means the concentration at half of the fitted maximal effect.
structure (smiles),measurement,setting,value
COc1cccc(Nc2c(C(N)=O)cnc3c(C)cc(S(=O)(=O)c4cccc(C(=O)N(C)C)c4)cc23)c1,Potency,[1],inactive
same,Potency,[2],inactive
same,Potency,[3],inactive
same,Potency,[4],inactive
same,Potency,[5],inactive
same,Potency,[6],inactive
same,Potency,[7],inactive
same,Potency,[8],inactive
Nc1nc(-c2nn(Cc3ccccc3F)c3ncccc23)nc(N)c1N1CCOCC1,Potency,[1],inactive
same,Potency,[2],inactive
same,Potency,[3],inactive
CC(=O)OCC(=O)[C@@]1(O)[C@H](C)C[C@H]2[C@@H]3C=C(C)C4=Cc5c(cnn5-c5ccccc5)C[C@]4(C)[C@@H]3[C@@H](O)C[C@@]21C,Potency,[1],7.43 µM (active)
same,Potency,[2],inactive
same,Potency,[3],inactive
COc1ccc(-n2nc(C(N)=O)c3c2C(=O)N(c2ccc(N4CCCCC4=O)cc2)CC3)cc1,Potency,[1],inactive
same,Potency,[2],inactive
same,Potency,[3],inactive
same,Potency,[4],inactive
same,Potency,[9],inactive
same,Potency,[5],inactive
same,Potency,[6],inactive
same,Potency,[7],inactive
same,Potency,[8],inactive
O=C(C=Cc1cccc(S(=O)(=O)Nc2ccccc2)c1)NO,Potency,[1],3.4 µM (active)
same,Potency,[2],34 µM (active)
same,Potency,[3],3.03 µM (active)
CC1=C(CO)C(=O)O[C@@H]([C@@H](C)[C@H]2CC[C@H]3[C@@H]4C[C@H]5O[C@]56[C@@H](O)C=CC(=O)[C@]6(C)[C@@H]4CC[C@]23C)C1,Potency,[1],0.132 µM (active)
same,Potency,[2],0.743 µM (active)
same,Potency,[3],0.264 µM (active)
Cc1[nH]c2ccccc2c1CCNCc1ccc(C=CC(=O)NO)cc1,Potency,[1],0.0469 µM (active)
same,Potency,[2],0.526 µM (active)
same,Potency,[3],0.059 µM (active)
COc1ccc(CC2SC(=O)NC2=O)cc1C(=O)NCc1ccc(C(F)(F)F)cc1 (stereo not drawn),Potency,[1],inactive
same,Potency,[2],inactive
same,Potency,[3],inactive
O=c1[nH]nc(Sc2ncc([N+](=O)[O-])s2)n1-c1ccc2c(c1)OCCO2,Potency,[1],5.26 µM (active)
same,Potency,[2],7.43 µM (active)
same,Potency,[3],5.26 µM (active)
CCN1CCN(Cc2ccc(-c3cc4c(N[C@H](C)c5ccccc5)ncnc4[nH]3)cc2)CC1,Potency,[1],0.0132 µM (active)
same,Potency,[2],0.118 µM (active)
same,Potency,[3],0.0209 µM (active)
COc1ccc(CC2c3cc(OC)c(OC)cc3CC[N+]2(C)CCC(=O)OCCCCCOC(=O)CC[N+]2(C)CCc3cc(OC)c(OC)cc3C2Cc2ccc(OC)c(OC)c2)cc1OC (stereo not drawn),"activity change, negative = cytotoxicity",[1],-23.6% [at 9.22 µM]
same,"activity change, negative = cytotoxicity",[2],-1.41% [at 9.22 µM]
same,"activity change, negative = cytotoxicity",[3],-8.88% [at 9.22 µM]
O=C(O)CCCc1c[nH]c2ccccc12,Potency,[1],inactive
same,Potency,[2],inactive
same,Potency,[3],inactive
same,Potency,[4],inactive
same,Potency,[9],inactive
same,Potency,[5],inactive
same,Potency,[6],inactive
same,Potency,[7],inactive
same,Potency,[8],inactive
CC1(C)O[C@@H]2C[C@@H]3[C@H]4C[C@@H](F)C5=CC(=O)C=C[C@]5(C)[C@@]4(F)[C@@H](O)C[C@]3(C)[C@]2(C(=O)CO)O1,Potency,[1],inactive
same,Potency,[2],inactive
same,Potency,[3],inactive
O=C(NCCCNc1nc(Nc2cccc(NC(=O)N3CCCC3)c2)ncc1I)c1cccs1,Potency,[1],inactive
same,Potency,[2],16.6 µM (active)
same,Potency,[3],9.35 µM (active)
C[C@@]12O[C@@H](C[C@]1(O)CO)n1c3ccccc3c3c4c(c5c6ccccc6n2c5c31)CNC4=O,Potency,[1],0.0526 µM (active)
same,Potency,[2],1.66 µM (active)
same,Potency,[3],0.833 µM (active)
CC(C)(O)CCc1ccc(OCc2cc(-c3cccc(OC(F)F)c3)c3ncccc3c2)cc1,Potency,[1],inactive
same,Potency,[2],inactive
same,Potency,[3],inactive
same,Potency,[4],inactive
same,Potency,[5],inactive
same,Potency,[6],inactive
same,Potency,[7],inactive
same,Potency,[8],inactive
CC(C)Nc1cc(C(F)(F)F)cc2nc(NC(=O)c3cccnc3)nn12,Potency,[1],inactive
same,Potency,[2],inactive
same,Potency,[3],inactive
same,Potency,[4],inactive
same,Potency,[5],inactive
same,Potency,[6],inactive
same,Potency,[7],inactive
same,Potency,[8],inactive
CC(C)CC(=O)Nc1n[nH]c2c1CN(C(=O)C1CCN(C)CC1)C2(C)C,Potency,[1],2.64 µM (active)
same,Potency,[2],5.26 µM (active)
same,Potency,[4],6.31 µM (active)
same,Potency,[6],7.08 µM (active)
same,Potency,[7],3.16 µM (active)
same,Potency,[8],3.98 µM (active)
CC1(C)CCC(c2ccc(Cl)cc2)=C(CN2CCN(c3ccc(C(=O)NS(=O)(=O)c4ccc(N[C@H](CCN5CCOCC5)CSc5ccccc5)c(S(=O)(=O)C(F)(F)F)c4)cc3)CC2)C1,Potency,[1],0.264 µM (active)
same,Potency,[2],inactive
same,Potency,[3],0.118 µM (active)
same,Potency,[9],12.6 µM (active)
same,Potency,[5],14.1 µM (active)
same,Potency,[6],inactive
CCN(CC)CCNC(=O)c1ccc2nc(-c3ccccc3)c(-c3ccc(CN4CCC(n5c(=O)[nH]c6ccccc65)CC4)cc3)nc2c1,Potency,[1],1.18 µM (active)
same,Potency,[2],16.6 µM (active)
same,Potency,[3],7.43 µM (active)
same,Potency,[5],inactive
same,Potency,[6],inactive
same,Potency,[7],inactive
CNc1nccc(-c2cccnc2Oc2cc(C(=O)Nc3cccc(C(F)(F)F)c3)ccc2C)n1,Potency,[1],inactive
same,Potency,[2],inactive
same,Potency,[3],inactive
same,Potency,[4],inactive
same,Potency,[8],inactive
Cc1ccc(C(N)=O)cc1Nc1nccc(-c2cn(C(C)C)c3cnccc23)n1,Potency,[1],20.9 µM (active)
same,Potency,[2],4.18 µM (active)
same,Potency,[4],3.16 µM (active)
same,Potency,[5],17.8 µM (active)
same,Potency,[7],25.1 µM (active)
same,Potency,[8],17.8 µM (active)
O=C(c1cncc(Br)c1)N1CCC(N2CCCC2)CC1,Potency,[1],inactive
same,Potency,[2],inactive
same,Potency,[3],inactive
same,Potency,[4],inactive
same,Potency,[5],inactive
same,Potency,[6],inactive
same,Potency,[7],inactive
same,Potency,[8],inactive
CC(C)c1cc(C(=O)N2Cc3ccc(CN4CCN(C)CC4)cc3C2)c(O)cc1O,Potency,[1],inactive
same,Potency,[2],0.469 µM (active)
same,Potency,[9],3.98 µM (active)
